MITF primary: human MITF inhibition, primary screen; O75030; AlphaScreen MITF homodimerization, bead proximity signal; inhibition, % at 2.6 µM; 650,000 compounds, 0.91% hits; in the data active = inhibition above about 50%
TEAD-YAP block: TEAD-YAP interaction inhibition; HEK-TIYL cells, TEAD-Gal4/YAP UAS-luciferase luminescence; inhibition, % at 9.12 µM; 640,000 compounds, 1.4% hits; in the data active = inhibition above about 32%
FBW7 act: activators of human E3 ligase FBW7 | Q969H0 | AlphaScreen FBW7–phospho-cyclin E peptide binding, activator screen | normalized activity (activation), % at 26.1 µM | 650,000 compounds, 0.13% hits; in the data active = normalized activity above about 1.9%;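 note: purified mutant Fbw7 with reduced substrate affinity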
GPR151 activ: activators of human GPR151; Q8TDV0; PathHunter beta-arrestin GPR151 cells, luminescence; activation, % at 11.2 µM; 650,000 compounds, 1% hits; in the data active = activation above about 4.9%
Target sequence (Q8TDV0 whole entry, looked up): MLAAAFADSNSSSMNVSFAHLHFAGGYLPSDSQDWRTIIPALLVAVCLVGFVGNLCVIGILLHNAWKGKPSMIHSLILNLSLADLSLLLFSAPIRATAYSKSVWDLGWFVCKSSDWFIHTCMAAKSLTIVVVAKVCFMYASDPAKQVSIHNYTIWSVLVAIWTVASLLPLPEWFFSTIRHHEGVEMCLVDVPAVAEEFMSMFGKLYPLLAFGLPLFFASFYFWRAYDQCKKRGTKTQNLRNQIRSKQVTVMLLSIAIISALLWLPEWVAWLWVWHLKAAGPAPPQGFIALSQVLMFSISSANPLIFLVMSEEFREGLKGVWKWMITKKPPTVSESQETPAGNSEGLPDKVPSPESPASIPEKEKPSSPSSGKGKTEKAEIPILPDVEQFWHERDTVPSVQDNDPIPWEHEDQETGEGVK
Numbers stand for hits; 0 = inactive; - = no result shown. In the library only some 3.5% were active in any assay of this set; here they are far more common.

SMILES	MITF primary	TEAD-YAP block	FBW7 act	GPR151 activ
COc1ccc2c(c1)CC(c1nc3cc(-c4ccnc5[nH]ccc45)c(F)cc3[nH]1)CO2 (stereo not drawn)	0	50	0	0
CCC(=O)N1CCc2cc(-c3nc(N)sc3C)ccc21	0	0	0	0
Nc1ccc(C(=O)Nc2cccc(O)c2)cc1	0	59	0	0
CCOc1cc(-c2nc3c(=O)n(C)c(=O)nc-3n(C)n2)ccc1OC(C)C	0	95	0	0
CS(=O)(=O)C1=NSC2=NC(=O)/C(=C\c3ccc(SCc4ccco4)o3)C(=N)N21	72	0	0	0
Cc1nc(C)n(-c2ccc(Nc3ncc4ccc(-c5cn[nH]c5)cc4n3)cc2)n1	0	73	0	0
COc1ccc(-n2nnnc2C2(Nc3cccc(Cl)c3)CCCCC2)cc1	0	48	0	0
c1cnc(Nc2nc(NCCN3CCOCC3)c3ncn(-c4ccsc4)c3n2)cn1	0	65.7	0	0
Cc1ncn(-c2ccc(Nc3ncc4cccc(-c5ccn[nH]5)c4n3)cc2)n1	0	33	0	0
CCOC(=O)c1c(C)[nH]c(C)c1C(=O)COC(=O)c1cc(Cl)cc(Cl)c1N	0	0	0	0
O=C(NC1CC1)c1ccc2cncc(-c3cc4ccccc4o3)c2n1	0	50.0	0	0
C=CCc1cccc2cc(C(=O)Nc3cccc(O)c3)c(=O)oc12	0	58	0	0
O=C(Nc1ccc2c(c1)OCO2)c1cc(C2CC2)on1	0	0	0	0
CCN(CC)S(=O)(=O)c1cc(C(=O)Nc2ccc(Br)cc2)ccc1Br	0	0	0	0
O=C(Nc1nc2ccc3ccccc3c2s1)C1CC1	0	0	0	0
c1cc(-c2ccc3cnc(Nc4ccc(-n5cnc(N6CCOCC6)n5)cc4)nc3c2)[nH]n1	0	0	13	0
CCOC(=O)N1CCN(C(=O)C2CCN(Cc3ccc(CC)cc3)CC2)CC1	0	0	0	0
Cc1ccc(NC(=O)CCCn2cnc([N+](=O)[O-])n2)cc1	0	0	0	0
CC(=O)Nc1ccc(Nc2ncnc3nc(Nc4ccc(N5CCOCC5)cc4)[nH]c23)cc1	0	0	0	0
COc1ccc(CCNC(=O)CC#N)cc1	0	0	0	0
COc1cc([N+](=O)[O-])cc(/C=N/NC(=O)c2ccccc2[N+](=O)[O-])c1O	65.3	0	0	0
Cn1c(=O)c2c(nc(SCC(=O)Nc3ccccc3[N+](=O)[O-])n2C)n(C)c1=O	0	0	0	0
CC(C)Oc1ccc(C(=O)Nc2nc3ccccc3s2)cc1	0	73	0	0
CC1=C(C(=O)Nc2ccc(Br)cn2)C(c2ccsc2)C2=C(CC(C)(C)CC2=O)N1 (stereo not drawn)	0	52	0	0
CCOc1cc(/C=C2/C(=O)ON=C2C)ccc1O	0	0	0	0
SMILES	MITF primary	TEAD-YAP block	FBW7 act	GPR151 activ
Cc1ncn(-c2ccc(Nc3nccc(-c4ccc(C#N)c(N5CCCC5)c4)n3)cc2)n1	0	0	0	0
CCOC(=O)c1ccccc1NC(=O)c1sc(NC(=O)C2CC2)c(C(=O)OCC)c1C	0	0	0	0
Cc1cc(C)cc(Nc2cnn(C34CC5CC(CC(C(=O)O)(C5)C3)C4)c(=O)c2Cl)c1	0	0	0	0
COc1ccc(SCCC(=O)Nc2nc3c(F)cccc3s2)cc1	0	0	0	0
Cn1nccc1-c1ccc2cnc(Nc3ccc(-n4cnc(N5CCOCC5)n4)cc3)nc2c1	0	0	0	0
O=C(Nc1ccc(Oc2ccccc2)cc1)C1CCCN1C(=O)OCc1ccccc1 (stereo not drawn)	0	0	0	0
Cc1ccc(Oc2nc3ccccn3c(=O)c2/C=C(\C#N)C(=O)N2CCOCC2)c(C)c1	0	34	0	0
Nc1c(C(=O)c2ccc(F)cc2)sc2nc(-c3cccnc3)ccc12	0	0	0	0
Cc1ccc(C)c(C(=O)CSc2nnc(-c3ccccc3N)n2C)c1	0	0	0	0
COC(=O)c1ccc(NC(=O)c2cc([N+](=O)[O-])ccc2Br)cc1	0	33	0	0
COCC1CCCCN1C(=O)c1cc(COc2ccc3ncccc3c2)on1 (stereo not drawn)	0	42	0	0
O=C(Nc1ccc(N2CCOCC2)cc1)c1cccc(-n2cc(-c3nc4ccccc4o3)cn2)c1	0	0	2.4	0
CC(C)C(NC(=O)OC(C)(C)C)C(=O)NC(C(=O)NC(C(=O)NN)C(C)C)C(C)C (stereo not drawn)	0	0	0	0
COC(=O)c1ccc([C@@H]2Nc3c(C)cccc3[C@@H]3C=CC[C@@H]32)cc1	0	0	0	0
COc1ccccc1C(=O)NC(=S)Nc1ccccc1[N+](=O)[O-]	0	44.6	0	0
COc1cc(NC(=O)c2ccc3nc(-c4ccc(C(=O)N5CCN(C)CC5)cc4)sc3c2)cc(OC)c1OC	0	52	0	0
Cc1ccc(C(=O)N2CCN3C(=O)[C@H](C)N(C)C(=O)[C@H]3C2)cc1	0	0	0	0
CCOc1ccc(C(=O)N2CCCC2C(=O)O)cc1 (stereo not drawn)	0	0	0	0
CNC(=O)c1ccc2cnc(Nc3ccc(-n4cnc(N5CCOCC5)n4)cc3)nc2c1	0	55	0	0
O=C(N/N=C/c1cc([N+](=O)[O-])ccc1O)c1ccccc1[N+](=O)[O-]	68.9	0	0	0
Brc1cccc(CN2CCN(Cc3ccccn3)CC2)c1	0	0	0	0
CCOC(=O)c1ccccc1NC(=O)c1cccc(Br)c1	0	0	0	0
CCOC(=O)CN(Cc1ccccc1)c1ccnc(Nc2ccc(-n3nc(C)nc3C)cc2)n1	0	53	0	0
COc1ccc(S(=O)(=O)N2c3ccc(Cl)cc3C(C)=CC2(C)C)cc1	0	58	0	0
COc1cc(N2CCOCC2)ccc1Nc1cc(Nc2ccccc2NC(C)=O)c(C(F)(F)F)cn1	0	46	0	0
SMILES	MITF primary	TEAD-YAP block	FBW7 act	GPR151 activ
CC1=C(C#N)c2nc(N)c(C#N)c(C)c2/C1=C\c1ccc(F)cc1	0	0	0	0
Nc1cccc(-c2nc(NCCN3CCOCC3)c3ncn(-c4ccsc4)c3n2)c1	0	53	0	0
Cc1cccc2sc(NC(=O)CSc3nnnn3-c3ccccc3)nc12	0	0	2.0	0
COc1c(NC(=O)Nc2ccccc2C)cc([N+](=O)[O-])c(OC)c1C	0	45	0	0
CC(=O)Nc1ccc(NC2=C/C(=N/S(=O)(=O)c3ccccc3)c3ccccc3C2=O)cc1	0	99	0	0
Cc1cncc2cccc(NC3CCCN(C(=O)C(O)c4ccc(Cl)cc4)C3)c12 (stereo not drawn)	0	42	0	0
COc1cc(Nc2nc(NCCCN3CCCC3=O)c3ncn(-c4ccsc4)c3n2)cc(OC)c1OC	0	54	0	0
COCCN1CCN(Cc2nc(Nc3ccccc3)c3ccccc3n2)CC1	0	0	0	0
CCOc1ccc(/C=C2/C(=O)ON=C2C)cc1Br	55	0	0	0
C/C=C/c1ccc(OCCCN2CC(C)OC(C)C2)c(OC)c1 (stereo not drawn)	0	0	0	0
CC(C)(C)OC(=O)NC(CCNC=C1C(=O)OC(C)(C)OC1=O)C(=O)O (stereo not drawn)	71	0	0	0
COc1cccc(-c2nnc3n2N=C(c2ccc(O)c(O)c2)CS3)c1	0	58	0	0
COc1ccc(-c2nsc3c(N4CCCCC4)ncnc23)cc1	0	83	0	0
